Bioassay records as filed in PubChem BioAssay.
Compounds with a hit are over-represented: about 19% of the library has one in this group of screens.
HepG2 tox: counter-screen for TGF-b inhibitors: cytotoxicity in HepG2 cells; HepG2 CAGA-GFP viability, ATP luminescence, 18 h; Potency, µM (top dose mostly 46.1 µM), inactives show at the top dose activity change, negative = cytotoxicity, usual class: cytotoxic; 0.76% of 410,000 active; AID 588856; also: potency is read from the fitted curve at half-maximal effect
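CellTiter-Glo luminescence gave cytotoxicity after 18 hours at 37 degrees C. The cells were HepG2 CAGA-GFP in 1% FBS DMEM, stimulated with 500 pg/mL TGF-beta after compound addition. %Activity was normalised to no-cell wells (complete cell-killing) and DMSO (no toxicity), and curves were fitted and classified.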
TDP1 cell CPT: DT40-hTDP1 cell growth loss with CPT. chicken DT40 Tdp1-/-;hTDP1 cells + 20 nM CPT, ATP luminescence, 48 h. Potency, µM (top dose mostly 46.2 µM), for inactives: top-dose activity change, negative = growth inhibition, hits mostly inhibitors. 12% of 420,000 active. AID 686979; also: potency is read from the fitted curve at half-maximal effect; % is scaled to controls: 0 for no effect and ±100 for the full control effect; nearly all actives have a fitted effect of over 55% in size
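Cell growth measured by CellTiter-Glo luminescence after a minimum 48 h, 37 C compound exposure with 20 nM CPT in Tdp1-knockout DT40 cells stably expressing hTDP1, seeded 400/well; qHTS titration format.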
TGFb inhibitor: inhibitors of TGF-b signaling; HepG2 CAGA-GFP TGF-b/SMAD3 reporter, GFP fluorescence, 18 h; TGF-beta stimulated, 500 pg/mL final; Potency, µM (doses to about 46.1 µM), for the others: at the top dose activity, negative = inhibition, most hits filed as inhibitors; 1.2% of 410,000 active; AID 588855; also: potency is read from the fitted curve at half-maximal effect; % is scaled to controls: 0 for no effect and ±100 for the full control effect; nearly all actives have a fitted effect of over 65% in size
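Read-out: total well GFP (ex488/em500-530) summed from mean per-cell fluorescence. Cells: HEPG2 CAGA-GFP, 1% FBS DMEM, 18 h at 37 degrees C with 500 pg/mL final TGF-beta. Unstimulated wells served as the full-inhibition control; stimulated DMSO wells = 0%.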
ASM inhibitor: inhibitors of human secretory acid sphingomyelinase | 0.006% of 340,000 active | placental ASM, HMU-PC fluorogenic substrate, 60 min | Potency, µM (doses to about 57.5 µM), for the others: at the highest dose activity change, negative = inhibition, hits mostly inhibitors | P17405; also: potency is read from the fitted curve at half-maximal effect
Target sequence (P17405 47-631 limits assumed): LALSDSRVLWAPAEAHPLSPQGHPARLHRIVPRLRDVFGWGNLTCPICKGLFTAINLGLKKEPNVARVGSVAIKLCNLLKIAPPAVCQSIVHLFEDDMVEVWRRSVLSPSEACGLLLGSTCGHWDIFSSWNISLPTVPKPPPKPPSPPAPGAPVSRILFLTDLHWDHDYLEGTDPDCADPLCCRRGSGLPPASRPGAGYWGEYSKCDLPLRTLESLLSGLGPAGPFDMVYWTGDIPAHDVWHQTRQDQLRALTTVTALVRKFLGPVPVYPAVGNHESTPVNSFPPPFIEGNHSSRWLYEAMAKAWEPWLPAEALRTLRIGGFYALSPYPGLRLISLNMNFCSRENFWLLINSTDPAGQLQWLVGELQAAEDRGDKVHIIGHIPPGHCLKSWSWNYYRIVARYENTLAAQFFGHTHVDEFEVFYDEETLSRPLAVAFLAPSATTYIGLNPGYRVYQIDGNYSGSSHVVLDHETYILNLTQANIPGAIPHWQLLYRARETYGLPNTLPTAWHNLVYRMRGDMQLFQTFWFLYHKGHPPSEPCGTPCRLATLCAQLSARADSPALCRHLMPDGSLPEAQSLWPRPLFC
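HMU-PC0 cleavage (9 uM final) by human placental ASM, 60 min at 37 °C following 10 min compound exposure at RT; stopped at pH 10, fluorescence Ex 386/Em 447 nm.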
TDP1 cell noCPT: qHTS for Inhibitors of human tyrosyl-DNA phosphodiesterase 1 (TDP1): qHTS in cells in absence of CPT | Potency, µM (top dose mostly 46.2 µM), inactives show at the highest dose activity change, negative = growth inhibition, hits mostly inhibitors | DT40 Tdp1-/- hTDP1 cells, no CPT, ATP luminescence, 48 h | 15% of 420,000 active | AID 686978, 2013; also: potency is read from the fitted curve at half-maximal effect; % is scaled to controls: 0 for no effect and ±100 for the full control effect; nearly all actives have a fitted effect of over 55% in size
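Readout: luminescence from CellTiter-Glo after 30 min in the dark at RT. Cells: DT40 Tdp1-/- with stable hTDP1, 400/well. Exposure: compounds alone, ≥48 hr, 37 °C.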
IL-1B inflam inh: blocks inflammasome-driven IL-1 beta release | THP-1 LPS/ATP IL-1B secretion, AlphaLISA, 16 h; hits give low values | activity change, % at 57.5 µM | 4.7% of 360,000 active | AID 743279; in the data active = activity change below about -50%; inconclusive = mostly about -30% to -49%; also: % is scaled to controls: 0 for no effect and ±100 for the full control effect
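THP-1 cells pretreated 1 hr with compounds (up to 57.5 uM final), then stimulated with LPS (250 ng/mL final) plus ATP (1.25 mM final); secreted IL-1B measured by AlphaLISA after 16 hr, decreased signal indicating inhibition.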
* = called active by the depositor; i = inactive; ? = inconclusive; . = no result shown. Unless noted, calls follow the shape of the dose curve; as a rule, active = well fitted curve in the direction sought with a large enough effect; inconclusive = small, poorly fitted or top-dose-only effect, or another doubt; inactive = no such curve, though single readings can be large; an effect the other way counts as inactive or inconclusive.

SMILES	HepG2 tox	TDP1 cell CPT	TGFb inhibitor	ASM inhibitor	TDP1 cell noCPT	IL-1B inflam inh
CC1CCCN(C(=O)COc2ccc(NC(=O)c3cccs3)cc2)C1 (centres undefined)	-4.6%	-8.9%	1.7%	-3.0%	-15.6%	-56.5*
CCc1ccc(CNC(=O)c2ccc3c(Cl)c4c(nc3c2)CCCC4)cc1	5.8%	?	0.1%	.	23.1µM*	.
Cc1nc2ccccc2c(=O)n1CCc1ccccc1	-24.5%	?	8.8%	5.2%	?	38.0
CCCCN(C(=O)CN1C(=O)C2CCCCC2C1=O)c1c(N)n(CCCC)c(=O)[nH]c1=O (centres undefined)	3.7%	4.9%	1.8%	-0.8%	-5.1%	5.8
Cc1ccc(OCCNC(=O)c2ccc(NC(=O)CC3SC(N4CCCC4)=NC3=O)cc2)cc1 (centres undefined)	-1.5%	-16.5%	-5.7%	-4.1%	?	22.9
CCOC(=O)N1CCN(Cc2nc3ccc([N+](=O)[O-])cc3c(=O)n2-c2ccccc2F)CC1	-5.5%	?	2.4%	-15.2%	23.1µM*	31.3
O=C(Nc1ccc(-n2cccn2)cc1)C1CCCCN1Cc1cccc2cccnc12 (centres undefined)	-19.0%	?	?	-2.0%	?	-50.3*
Cn1c(SCC(=O)Nc2ccccc2C(F)(F)F)nc2c(c1=O)SCC2	-21.7%	16.4µM*	-12.7%	2.9%	10.3µM*	i
O=C(O)c1ccc(S(=O)(=O)c2ccc3c(c2)C(=O)N(c2ccc(Br)cc2)C3=O)cc1	9.2%	1.2%	0.0%	-4.0%	-7.1%	20.5
COc1ccc(CCC(=O)Nc2ccc(C(=O)c3ccncc3)cc2)cc1	10.0%	26.3%	21.0%	-0.3%	5.0%	15.8
COc1ccc(NC(=O)c2ccc3c(c2)CCN3S(C)(=O)=O)cc1	-11.8%	-19.9%	-5.1%	.	-28.3%	-10.0
BrC(=C\c1ccccc1)/C=N/Nc1nc(N2CCOCC2)nc(N2CCOCC2)n1	-12.6%	2.31µM*	0.2%	-1.1%	13µM*	-128.5*
Cc1cc(C(=O)N/N=C/c2cccnc2)c2ccccc2n1	-1.9%	?	-2.1%	2.0%	?	40.1
Cn1ccc2c(OCC(=O)NCc3ccccc3)cccc2c1=O	-21.1%	?	3.4%	.	?	.
Cc1ccc(S(=O)(=O)N(Cc2ccccc2)Cc2ccco2)cc1	2.1%	9.2µM*	0.1%	0.0%	?	2.4
CCCNC(=O)Cn1c(=O)/c(=C\c2ccc(-c3cccc([N+](=O)[O-])c3)o2)s/c1=C\C(=O)C(C)(C)C	26.8%	23.1µM*	-5.4%	-16.8%	23.1µM*	9.1
CC[n+]1ccnc2ccccc21	3.55µM*	2.24µM*	3.16µM*	.	2.82µM*	.
COc1ccc2cc3cc(C(=O)Nc4ccccc4N4CCN(C)CC4)oc3nc2c1	10µM*	4.61µM*	-8.9%	-10.4%	4.61µM*	-95.6*
Cc1ccc(-c2nc(CS(=O)CC(=O)N3CCN(c4ccc(Cl)cc4)CC3)c(C)o2)cc1 (centres undefined)	-19.0%	16.4µM*	-4.0%	.	20.6µM*	.
COc1ccc(NC(=O)/C(C#N)=C/C=C/c2ccco2)cc1	-53.5%	8.2µM*	?	-15.3%	9.2µM*	-67.0*
NC(C(=O)O)C(O)C(=O)O (centres undefined)	.	-5.4%	.	.	-3.5%	.
Cc1ccccc1C(=O)N1CCC(C(=O)Nc2ccc(S(=O)(=O)N3CCCCC3)cc2)CC1	20.3%	16.4µM*	-16.3%	-0.1%	11.6µM*	i
CCc1nc2ccc(C(=O)NCc3ccccc3OC)cn2c1N(C)Cc1ccc(OC)cc1	-34.2%	16.4µM*	?	.	20.6µM*	-51.6*
CCCc1cc(=O)[nH]c(Nc2cc(C)ccc2OC)n1	-0.7%	-10.8%	-12.8%	.	-26.3%	.
CC1(C)SC2c3ccccc3C(=O)N2C1C(=O)O (centres undefined)	14.3%	-6.5%	0.8%	7.2%	-19.5%	-2.2
SMILES	HepG2 tox	TDP1 cell CPT	TGFb inhibitor	ASM inhibitor	TDP1 cell noCPT	IL-1B inflam inh
CCn1c(SCC(=O)Nc2ccc(OC)cc2)nc2c(c1=O)SCC2	-18.9%	1.9%	-2.8%	0.6%	?	i
O=C1CN2C(=Nc3ccc(Br)cc3C2c2ccccc2)CCN1 (centres undefined)	-34.5%	-6.8%	15.5%	4.7%	-22.4%	25.3
O=C(NC12CC3CC(CC(C3)C1)C2)N1CCN(c2ccccc2)CC1	-20.7%	?	4.1%	-2.2%	?	15.5
CCOc1ccc(CNC(=O)c2ccc3nc(CC)c(CC)nc3c2)cc1	-1.1%	16.4µM*	34.7%	.	18.4µM*	.
CCOC(=O)c1ccc(NC(=O)C(Cc2ccccc2)N2Cc3ccccc3C2=O)cc1 (centres undefined)	3.1%	?	?	.	?	.
Cc1ccc(NC(=O)CSc2ncnc3ccccc23)cc1S(=O)(=O)N1CCOCC1	-7.5%	?	?	-3.5%	14.6µM*	-100.3*
Cc1cccc(Nc2cc(C)nc3nc(Cc4ccc(Cl)cc4)nn23)c1	-35.1%	20.6µM*	?	.	?	.
COc1ccc(/C=C/c2ccc3cccc(O)c3n2)cc1Br	-29.5%	5.8µM*	-14.1%	-0.2%	5.17µM*	9.9
